The list is not random: actives were taken first. Their share in the collection is about 1.7%.
E-sel TNF inh – TNF alpha driven E-selectin expression inhibition | HUVEC TNFa-induced E-selectin immunofluorescence, high content | inhibition, % at 2 µM | actives 0.71% (n = 120,000) | AID 1246;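 active = inhibition above the batch mean plus 3 SD, and confirmed as a hit on visual image review, cut at about 43% in these data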
TNFa cytotox – toxic to HUVEC cells under TNF alpha stimulation; HUVEC TNFalpha-stimulated, Hoechst cell count, imaging; cell count reduction, % at 2 µM; actives 0.17% (n = 93,000); AID 848;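 active = cell count reduction exceeding the screen mean by over 5 SD, scaled to untreated wells per plate, cut at about 78% in these data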;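 note: cells counted after 24 h of TNF alpha exposure following the 1 h pretreatment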
IL1B cytotox – HUVEC cytotoxicity counter-screen, IL-1B stimulated; HUVEC cell count loss, Hoechst imaging; actives 0.41% (n = 94,000); cell count reduction, % at 2 µM;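 active = cell count reduction more than 3 SD above the screen-wide mean, cut at about 70% in these data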
IL1B NFkB inh – blocks IL-1B driven NFkB nuclear translocation in HUVEC cells | inhibition, % at 2 µM | actives 0.43% (n = 94,000) | HUVEC IL-1B NFkB p65 nuclear translocation imaging;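 active = inhibition above about 30% together with a positive call from visual inspection of the well image, limit read from the data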;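 note: nuclear over cytoplasmic p65 intensity ratio measured by imaging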
NFkB transloc pot – enhances IL-1B driven NFkB nuclear translocation. HUVEC IL-1B NFkB p65 nuclear translocation imaging. activation, % at 2 µM. actives 0.3% (n = 94,000);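 active = activation above 40%, about the mean plus 3 SD, also judged a hit on visual image review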;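 note: percent activation is computed from the nuclear over cytoplasmic p65 intensity ratio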
VCAM1 TNFa inh – reduces TNF alpha induced VCAM1 expression in HUVEC | HUVEC TNFa-induced VCAM-1 immunofluorescence, high-content imaging | inhibition, % at 2 µM | AID 802 | actives 0.48% (n = 95,000);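 active = inhibition above the batch mean plus 3 SD, with images confirmed as a hit by eye, cut at about 37% in these data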
A number is an active result; - = inactive; ? = inconclusive; . = not tested or not shown.

SMILES	E-sel TNF inh	TNFa cytotox	IL1B cytotox	IL1B NFkB inh	NFkB transloc pot	VCAM1 TNFa inh
COc1ccc(-n2c(C)cc(C(=O)Cn3c(NCCO)nc4ccccc43)c2C)cc1	-	-	-	-	41.0	-
Cn1c(C(O)c2ccc3c(c2)OCO3)nc2ccccc21 (stereo not drawn)	-	-	84.0	98.1	-	-
COC(=O)[C@@]1(Cc2ccc(OC)cc2)[C@@H]2C(=CC(=O)[C@H]2CC(=O)C(=O)N(C)C)CN1C(=O)c1ccccc1	-	.	.	.	.	.
COc1ccc(NC(=O)[C@H](CCS(C)(=O)=O)N2Cc3ccccc3C2=O)c(OC)c1	-	-	-	-	-	-
COc1cccc(N2CCN(C3CC(=O)N(c4ccc(F)c(Cl)c4)C3=O)CC2)c1 (stereo not drawn)	-	-	87.8	96.0	-	-
COc1cc2c(=O)n(-c3ccc(C)cc3)c(=O)n(CC(=O)c3ccc4c(c3)OCO4)c2cc1OC	-	.	.	.	.	.
COc1ccc(NC(=O)c2cc(OC)c(OC)c(OC)c2)cn1	-	-	-	47.8	-	-
CCOC(=O)NC(=O)CSc1nnc(C2CC2)n1Cc1ccco1	-	.	.	.	.	.
O=C(Nc1ccc2snnc2c1)Nc1cccc2ccccc12	-	-	87	-	-	-
O=C(O)CCCCCNS(=O)(=O)c1ccc(Cl)cc1	.	-	-	47	-	-
Cc1onc(-c2ccccc2Cl)c1C(=O)Nc1cccc(-c2cn3cccnc3n2)c1	-	-	85	94	-	-
COC(=O)c1ccc(-n2nnnc2SCC(=O)Nc2ccccc2C(=O)OC)cc1	-	-	-	-	-	-
CC(c1ccco1)N(C(=O)c1ccccc1NS(=O)(=O)c1ccc(Cl)c([N+](=O)[O-])c1)c1ccccn1 (stereo not drawn)	-	.	.	.	.	.
O=C(Nc1ccc2nc(-c3ccc(Br)o3)[nH]c2c1)c1cccs1	-	-	84	99	-	-
Cn1cnc2c(N3CCCCC3)nccc21	-	-	93	-	-	-
O=C(c1ccco1)N1CCN(Cc2cccc(F)c2)CC1	-	-	-	-	-	-
CC(C)CCNC(=O)c1ccc(-c2ccccc2)cc1	-	.	.	.	.	.
O=C(/C=C/c1ccccc1)Nc1ncn[nH]1	60.0	-	-	-	-	-
CCOC(=O)c1nn(-c2ccc(F)cc2)c2c1CC/C2=C/c1ccccc1	-	.	.	.	.	.
CCn1c(SCC(=O)Nc2ccccc2OC)nnc1-c1cnccn1	62	-	-	-	-	-
C=CCc1cccc2cc(C(=O)OCC(=O)c3ccccc3)c(=O)oc12	-	-	86.3	-	-	-
CC[C@@H](C)[C@H](NC(=O)OC(C)(C)C)c1nnc(S(=O)(=O)Cc2cc(C)ccc2C)o1	-	-	-	-	-	?
Cc1nc2scc(-c3ccccc3)c2c(=O)n1N=C1C=CC(=O)C=C1	88	.	.	.	.	.
OC1(c2ccccc2)CN(c2ccccc2)C2=[N+]1CCS2 (stereo not drawn)	-	.	.	.	.	.
O=C(Oc1ccccc1)c1cccc(COC(=O)c2cnccn2)c1	-	-	86.9	-	-	-
SMILES	E-sel TNF inh	TNFa cytotox	IL1B cytotox	IL1B NFkB inh	NFkB transloc pot	VCAM1 TNFa inh
O=C(NCCN1CCOCC1)c1ccc(-c2ccccc2)cc1	-	-	-	-	-	-
O=C(C1CC1)N1N=C(c2ccncc2)CC1(O)C(F)(F)F (stereo not drawn)	-	.	.	.	.	.
O=C(CCl)Nc1cc(-c2ccccc2)nn1-c1ccccc1	-	-	88	-	-	-
Cc1[nH][nH]c(=O)c1C(c1ccc(-c2ccc(Cl)c(Cl)c2)o1)c1c(C)[nH][nH]c1=O	-	-	-	-	42	-
COc1cc(OC)c(OC)cc1/C=N/NC(=S)NCC1CCCO1 (stereo not drawn)	-	-	-	-	-	-
COc1ccc(-c2cc3ccccc3oc2=O)cc1NC(=O)c1ccc([N+](=O)[O-])o1	-	.	-	-	-	74
NS(=O)(=O)c1ccc(CCNC(=O)COC(=O)/C=C/c2ccc(Cl)cc2)cc1	-	.	.	.	.	.
Cc1ccc(OCc2ccc(C(=O)N3CCOCC3)cc2)cc1C	-	-	-	-	-	-
COc1cccc(CNc2ccc(F)c(Cl)c2)c1	100	-	-	-	-	-
COc1ccc(OC)c2sc(NC(=O)CCS(=O)(=O)c3ccccc3)nc12	93	-	-	-	-	50
O=C(CCCOc1ccc(Cl)cc1)Nc1nncs1	-	-	-	-	43	-
Cc1csc2nc(CNS(=O)(=O)c3ccc4c(c3)OCCO4)cn12	-	-	-	-	-	-
COc1ccccc1NC(=O)C(CCS(C)(=O)=O)N1C(=O)c2ccccc2C1=O (stereo not drawn)	-	-	-	-	42	-
O=Cc1cnc(N2CCOCC2)nc1	-	.	.	.	.	.
Cn1c(=O)c(=O)n(C)c2cc(S(=O)(=O)N3CCc4ccccc43)ccc21	57.2	-	-	-	-	-
O=C(NCc1cccnc1)c1cc2nc(-c3cccs3)cc(C(F)(F)Cl)n2n1	-	.	.	.	.	.
CCOC(=O)c1[nH]c(C)c(C(=O)N2CCc3ccccc32)c1C	-	-	-	-	100	54
Cc1ccc(Cn2ncc3c(N4CCN(C5CCCC5)CC4)ncnc32)cc1	100	.	.	.	.	.
CC1=C(C(=O)OCc2ccccc2)C(c2cccnc2)c2c(n(C)c(=O)n(C)c2=O)N1 (stereo not drawn)	-	-	-	-	-	-
FC(F)(F)c1nc(-c2cccnc2)ncc1-c1nnnn1-c1ccccc1	-	-	.	.	.	-
O=C(O)C1CCC(N2C(=O)C3CCCCC3C2=O)CC1 (stereo not drawn)	-	-	-	-	-	78
CCOC(=O)/C=C/C(=O)OCC(=O)Nc1ccc(C)cc1	-	.	.	.	.	.
CCOC(=O)c1ccc(/C=C2/C=C(c3ccccc3)N(c3ccc(Cl)c(C(=O)O)c3)C2=O)cc1	-	.	.	.	.	.
COc1ccc(NS(=O)(=O)c2ccc(OCC(=O)N3CCOCC3)cc2)cc1	-	-	-	31	-	-
NC1=Nc2cccc3cccc1c23	-	.	.	.	.	.
SMILES	E-sel TNF inh	TNFa cytotox	IL1B cytotox	IL1B NFkB inh	NFkB transloc pot	VCAM1 TNFa inh
Cc1cc(C)n(C(=O)c2cc(F)c(F)cc2C)n1	-	.	.	.	.	.
CC(=O)N1CCc2cc(Br)cc(S(=O)(=O)NCCCN3CCC(C)CC3)c21	-	-	-	-	-	-
COC(=O)COc1ccc(=O)n(-c2ccccc2)n1	-	99	-	-	-	.
COc1cccc(CNC(=O)C2=Cc3cccc(OC)c3OC2)c1	-	.	.	.	.	.
Cn1c(N)c(C(=O)COC(=O)CCc2c[nH]c3ccccc23)c(=O)n(C)c1=O	-	-	-	-	54.9	-
COc1ccc(-n2c(SCC(=O)Nc3ccc4c(c3)OCO4)nc3c(c2=O)SCC3)cc1	.	-	-	-	-	-

High-throughput results deposited in PubChem BioAssay by Columbia University Molecular Screening Center.
